Hits are enriched below; roughly 8.7% of the tested compounds scored in any of these assays.
VACV mCherry inh: qHTS for Stage-Specific Inhibitors of Vaccinia Orthopoxvirus: mCherry Reporter Primary qHTS; actives 0.63% (n = 310,000); Vaccinia virus mCherry reporter infection, fluorescence; AID 720579, 2013; Potency, µM (doses to about 36.5 µM), for inactives: at the highest dose activity change, negative = inhibition, most hits filed as inhibitors; calls by dose curve; tested in A549 cells; further: nearly all actives have a fitted effect of over 35% in size
Pf growth 48h: Primary qHTS for delayed death inhibitors of the malarial parasite plastid, 48 hour incubation; P. falciparum luciferase growth in erythrocytes, 48 h; Potency, µM (doses to about 28.7 µM), inactives show at the highest dose activity change, negative = inhibition, hits mostly inhibitors; actives 5.9% (n = 310,000)
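Parasite viability was followed by luminescence of a genomically integrated firefly luciferase. Cultures held 0.1% parasitemia at 2% hematocrit (final), incubated under 5% CO2 at 37 C.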
Vaccinia Venus: qHTS for Stage-Specific Inhibitors of Vaccinia Orthopoxvirus: Venus Reporter Primary qHTS; actives 0.46% (n = 330,000); Vaccinia virus Venus reporter expression, fluorescence; Potency, µM (top dose mostly 36.5 µM), without a hit: at the highest dose activity change, negative = inhibition, usual class: inhibitors; calls by dose curve; tested in A549 cells; further: nearly all actives have a fitted effect of over 30% in size
AMA1-RON2 inh: qHTS for Inhibitors of AMA1-RON; Towards Development of Antimalarial Drug Lead: Primary Screen; actives 0.2% (n = 360,000); Potency, µM (highest dose often 58.2 µM), for the others: at the highest dose activity change, negative = inhibition, usual class: inhibitors; AID 720542, 2013; AlphaScreen AMA1-biotinylated RON2 peptide binding; Plasmodium falciparum AMA1 (3D7) - RON2 peptide interaction;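 further: 0% = vehicle wells and -100% = peptide control; nearly all actives have a fitted effect of over 45% in size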
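AMA1 (3D7) with his tag at 25 nM final met compounds first, then biotinylated RON2 peptide at 25 nM; detection used donor plus acceptor beads, 10 µg/mL apiece, read by AlphaScreen after 30 min at room temperature.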
Pf growth 96h: Primary qHTS for delayed death inhibitors of the malarial parasite plastid, 96 hour incubation | P. falciparum luciferase reporter growth, 96 h | Potency, µM (highest dose often 28.7 µM), without a hit: top-dose activity change, negative = inhibition, hits mostly inhibitors | actives 6.9% (n = 320,000) | AID 504834, 2011
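96 h incubation, 37 C, 5% CO2, of luciferase-reporter P. falciparum-infected RBCs (2% hematocrit, 0.05% parasitemia final) with test compounds; endpoint luminescence.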
Starred values were filed as active, the others as inactive; i = inactive; ? = inconclusive; . = no result given; [ ] = another dose, or the depositor's remark. Unless noted, the call rests on the fitted dose curve; in most records, active means well fitted curve in the direction sought with a large enough effect; inconclusive means small, poorly fitted or top-dose-only effect, or another doubt; inactive means no such curve, though single readings can be large; an effect the other way counts as inactive or inconclusive. Unless noted, on the % scale 0 is the no-effect control and ±100 the full control effect; potency means the concentration at half of the fitted maximal effect.

SMILES	VACV mCherry inh	Pf growth 48h	Vaccinia Venus	AMA1-RON2 inh	Pf growth 96h
CCC(C)NC(=O)Cn1c(=O)n(-c2cc(OC)cc(OC)c2)c(=O)c2ccccc21 (stereo not given)	-12%	.	-1%	.	.
O=C(Nc1ccncc1)C1CCN(S(=O)(=O)c2ccc(Cl)c(C(F)(F)F)c2)CC1	.	?	.	-4%	12µM*
N#Cc1ccc(OCC(=O)N2CCN(S(=O)(=O)c3ccc(Cl)s3)CC2)cc1	.	?	.	-5%	?
CCc1nn2c(=O)cc(COC(=O)C(CC)c3ccccc3)nc2s1 (stereo not given)	-4%	.	-6%	.	.
CCN1CCc2c(C#N)c(N3CCOCC3)nc(N3CCOCC3)c2C1	.	.	5%	1%	?
O=C(O)c1cc(O)c2c(c1)[C@H]([C@H]1c3cc(C(=O)O)cc(O)c3C(=O)c3c(O[C@@H]4O[C@H](CO)[C@@H](O)[C@H](O)[C@H]4O)cccc31)c1cccc(O[C@@H]3O[C@H](CO)[C@@H](O)[C@H](O)[C@H]3O)c1C2=O	-10%	.	3%	.	.
O=C(N1CCN(c2ccccn2)CC1)C(Cl)(Cl)Cl	-15%	9.3µM*	-14%	2%	2%
O=C(N/N=C\c1ccccc1OCc1ccccc1)c1ccco1	.	8.3µM*	.	23%	?
COc1ccccc1NC(=S)NNC(=O)c1ccc(O)cc1	i	.	-6%	-10%	0.37µM*
CCNC(=O)C1CN(S(=O)(=O)c2ccccc2)CCN1S(=O)(=O)c1ccccc1 (stereo not given)	-7%	12%	-8%	-3%	2.3µM*
O=C(Nc1cccc(C(F)(F)F)c1)c1c(O)c2ccccc2[nH]c1=O	.	28%	.	3%	15µM*
CC(=O)c1cccc(Nc2c3c(nc4nc(-c5cccs5)nn24)CCCC3)c1	-18%	.	-13%	.	.
c1ccc(CCn2c(C3CC3)nc3ccccc32)cc1	.	.	.	2%	3.3µM*
O=C(Cn1ncc2ccccc21)N1CCc2ccccc21	-13%	7%	-3%	-1%	4.7µM*
O=C(c1ccccc1Cc1ccccc1)N1CCN(S(=O)(=O)c2ccccc2)CC1	i	-28%	-9%	16%	?
COc1ccc(CNC(=O)CCC2N=C3c4ccccc4N=C(SCC(=O)NCC4CCCO4)N3C2=O)cc1 (stereo not given)	-13%	?	-12%	10%	13µM*
COc1ccc(N(CC(=O)N2CCN(c3ccccc3)CC2)S(=O)(=O)c2c(C)noc2C)cc1	0%	.	-9%	-5%	-28%
CCOc1ccc(-c2c(C(=O)N/N=C/c3ccc(Cl)cc3)nnn2-c2nonc2N)cc1	.	9.3µM*	.	2%	?
CCN(CC)S(=O)(=O)c1ccc2oc(Nc3ccccc3)nc2c1	?	12%	6%	14%	?
Cc1ccc(C(C(=O)NC2CCCC2)N(Cc2ccc3c(c2)OCO3)C(=O)c2snc(C(N)=O)c2N)cc1 (stereo not given)	i	7.4µM*	1%	-10%	8.3µM*
COC(=O)[C@@H]1CCCN1Cc1ccc2c(c1)CN(Cc1coc3ccc(C)cc3c1=O)CCO2	-15%	.	-10%	.	.
COc1ccc(N=C2SCC(=O)N2Cc2ccccc2)cc1	-4%	-13%	0%	-3%	9.3µM*
COc1ccc(Cl)cc1NC(=O)c1cc(-c2ccc(C)cc2O)n[nH]1	i	?	2%	9%	-14%
C=CCCC(=O)Nc1nc(C)c(-c2csc(Nc3cc(Cl)ccc3OC)n2)s1	?	?	?	6%	?
C=CCc1cc(OC)ccc1OCCOCCN1CCc2ccccc2C1	?	37%[5.75 µM]	-12%	?	13µM*
SMILES	VACV mCherry inh	Pf growth 48h	Vaccinia Venus	AMA1-RON2 inh	Pf growth 96h
CCOC(=O)C1CCCN(C(=O)c2cc(S(=O)(=O)N3CCCCC3)ccc2Cl)C1 (stereo not given)	-3%	?	-17%	2%	10µM*
Cn1nc(C(=O)Nc2ccc(F)c(Cl)c2)c2c1-c1ccccc1S(=O)(=O)C2	-15%	.	-9%	.	.
CN(C)S(=O)(=O)c1cccc(NC(=O)c2cc(-c3cccs3)nn2-c2ccccc2)c1	i	?	-10%	-13%	15µM*
COc1cccc(-c2ccc(O)c(CNCc3cccc(OC)c3OC)c2)n1	-15%	.	-11%	.	.
COc1ccccc1N(CC(=O)NCCSc1ccccn1)S(=O)(=O)c1ccccc1	-7%	?	-4%	4%	16%
CCN1C(=O)[C@H]2[C@@H](c3ccc(-c4cccc(Cl)c4)c(OC)c3)N[C@@](C)(C(=O)OC)[C@H]2C1=O	-16%	2.1µM*	-34%	0%	1.2µM*
NC(=O)COC(=O)c1cc(S(=O)(=O)N2CCOCC2)ccc1N1CCCCC1	.	6%	-21%	0%	?
CCOC(=O)c1c(CN2CCOCC2)n(-c2ccccc2)c2cc(Br)c(O)c(CN(C)C)c12	.	13µM*	-6%	-2%	2.6µM*
C[C@@]12C(=O)Nc3ccc(Br)cc3C(=O)N1[C@H]1c3cc(Br)ccc3OC[C@@H]1[C@@H]2c1ccccc1	-6%	3.3µM*	?	0%	3.3µM*
COC(=O)CSc1nnc(-c2ccc(S(=O)(=O)N3CCCC3)cc2)o1	6%	-3%	-4%	-5%	?
CCOC(=O)c1c(NC(=O)/C=C/c2ccc(C(C)C)cc2)sc2c1CCC2	-14%	.	-8%	.	.
Cc1ccc(C2C3CN(C(C)C)CC=C3C(C#N)=C(N)C2(C#N)C#N)cc1 (stereo not given)	-13%	8.3µM*	11%	31%	0%
O=C(Nc1ccnn1C1CCN(C/C=C/c2ccccc2)CC1)c1ccccc1Cl	-9%	?	-15%	-3%	31%
CCOc1ccccc1/C=C(/NC(=O)c1ccccc1)C(=O)NC(C)c1ccccc1 (stereo not given)	-16%	5%	-8%	-1%	10µM*
COc1cc(NC(C)CCc2ccccc2)cc(OC)c1OC (stereo not given)	i	-22%	-5%	-19%	3.7µM*
COc1cc(CNC(C)(C)CO)cc(Br)c1OCc1ccc(Cl)cc1	?	13µM*	?	3%	?
Cc1cc(C)c(COc2ccc(/C=N/n3c(C)n[nH]c3=S)cc2)c(C)c1	-12%	12µM*	-15%	11%	12%
CCCCn1c(=N)n(CC(=O)c2ccco2)c2ccccc21	-25%	2%	-19%	7%	80%
Cc1ccccc1CNCCCSc1nnnn1-c1ccccc1	-11%	.	-6%	.	.
Cc1cccc(OCc2ccc(-c3nc(C#N)c(NCc4cccnc4)o3)o2)c1	-3%	.	?	.	.
CCOc1ccc(CN(CCc2ccc3c(c2)OCO3)Cc2cc(OC)cc(OC)c2)cc1	-13%[7.34 µM]	.	-11%[7.34 µM]	.	.
O=C(COC(=O)c1cc(-c2cccs2)nc2ccccc12)NCc1ccco1	-9%	5%	1%	14%	9%
O=C(NCC(c1ccco1)N1CCCC1)c1ccc(Cl)cc1 (stereo not given)	7%	.	19%	34%	0.93µM*

Screening data (PubChem)
